# Compound activity: PubChem, National Center for Advancing Translational Sciences (NCATS)
# A selection: hits, their analogues and other compounds. The true share with any hit is near 21%.
# Cycloheximide cs – Cycloheximide Counterscreen for Small Molecule Inhibitors of Shiga Toxin. cell reporter, cycloheximide protein synthesis inhibition counterscreen. hit rate 12% among 300,000. max response, %. AID 2314, 2010; in the data active = max response mostly above about 13%, no sharp cut-off; inactive = mostly below about 14%; also: read at 38.3 µM for the half of the compounds with a filed dose; 0% is about no effect
# Pf growth 48h – Primary qHTS for delayed death inhibitors of the malarial parasite plastid, 48 hour incubation | Potency, µM (top dose mostly 28.7 µM), inactives show at the top dose activity change, negative = inhibition, usual class: inhibitors | hit rate 5.9% among 310,000 | P. falciparum luciferase growth in erythrocytes, 48 h | AID 504832, 2011; also: potency is read from the fitted curve at half-maximal effect; % is scaled to controls: 0 for no effect and ±100 for the full control effect
#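 Parasite viability was followed by luminescence of a genomically integrated firefly luciferase. Cultures held 0.1% parasitemia at 2% hematocrit (final), incubated under 5% CO2 at 37 C.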
# Giardia FBPA inh – qHTS Assay for Inhibitors of Fructose-1,6-bisphosphate Aldolase from Giardia Lamblia; A8B2U2; purified Giardia FBPA; Potency, µM (highest dose often 59.6 µM), for the others: at the top dose activity, negative = inhibition, actives largely listed as inhibitors; hit rate 0.71% among 290,000; AID 2451, 2010; also: potency is read from the fitted curve at half-maximal effect; % is scaled to controls: 0 for no effect and ±100 for the full control effect; nearly all actives have a fitted effect of over 55% in size
# Target sequence (A8B2U2 whole entry, looked up): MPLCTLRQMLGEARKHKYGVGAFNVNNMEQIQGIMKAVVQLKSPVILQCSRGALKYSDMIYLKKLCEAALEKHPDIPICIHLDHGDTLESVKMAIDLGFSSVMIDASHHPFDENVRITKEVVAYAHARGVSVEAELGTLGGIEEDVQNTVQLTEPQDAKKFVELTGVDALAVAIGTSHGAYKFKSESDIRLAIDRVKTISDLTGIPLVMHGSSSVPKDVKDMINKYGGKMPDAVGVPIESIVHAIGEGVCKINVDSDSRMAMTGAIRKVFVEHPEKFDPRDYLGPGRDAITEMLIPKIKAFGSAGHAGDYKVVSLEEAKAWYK
#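 Giardia FBPA (40 nM reagent) was preincubated 10 min at RT with compound (up to 57.5 uM final), then substrate plus GAPDH/TPI/NAD/arsenate coupling system with diaphorase/resazurin was added; resorufin fluorescence (525/598 nm) was read after 20 min.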
# Shiga toxin inh – A qHTS for Small Molecule Inhibitors of Shiga Toxin. Vero cells, Shiga toxin protein synthesis inhibition reporter. inhibition, % at 38.7 µM. hit rate 9.2% among 290,000; in the data active = inhibition mostly above about 28%, no sharp cut-off; inactive = mostly below about 43%; also: 0% is about no effect
# Pf growth 96h – Primary qHTS for delayed death inhibitors of the malarial parasite plastid, 96 hour incubation; Potency, µM (top dose mostly 28.7 µM), for the others: at the top dose activity change, negative = inhibition, usual class: inhibitors; P. falciparum luciferase reporter growth, 96 h; AID 504834, 2011; hit rate 6.9% among 320,000; also: potency is read from the fitted curve at half-maximal effect; % is scaled to controls: 0 for no effect and ±100 for the full control effect
#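 Cell-based qHTS: luciferase-tagged P. falciparum in erythrocytes (2% hematocrit, 0.05% parasitemia final) incubated with compounds for 96 hours, 37 C, 5% CO2; luciferase detection reagent then added and luminescence measured.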
# NS1 inh – qHTS Assay for Inhibitors of Influenza NS1 Protein Function. hit rate 0.4% among 270,000. Potency, µM (doses to about 46.1 µM), for the others: at the top dose activity, positive = more growth; calls by dose curve; also: potency is read from the fitted curve at half-maximal effect; actives are rising curves; nearly all actives have a fitted effect of over 50% in size
#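 Read-out: OD600 growth recovery of NS1-expressing budding yeast. Cells grown overnight at 30C in -URA glucose medium, washed, resuspended and diluted 1:100 in 2% galactose assay medium, pH 6.0. Same strain lacking NS1 served as positive control.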
# Numbers without * were called inactive; ? = inconclusive; · = no result shown; + = active, no number; [ ] = remark or other dose. Unless noted, calls follow the shape of the dose curve; as a rule, active = well fitted curve in the direction sought with a large enough effect; inconclusive = small, poorly fitted or top-dose-only effect, or another doubt; inactive = no such curve, though single readings can be large; an effect the other way counts as inactive or inconclusive.
SMILES,Cycloheximide cs,Pf growth 48h,Giardia FBPA inh,Shiga toxin inh,Pf growth 96h,NS1 inh
Cc1nc2cnc(OCc3ccccc3)nc2n(C)c1=O,·,·,6.1%,·,·,·
O=C(Oc1ccc(-c2cnc3ccccc3n2)cc1)c1ccco1,23.2*,170.8%,0.8%,64.4,·,6.4%
O=[N+]([O-])c1cccc(CSc2ncnc3ccccc23)c1,10.4,-3.0%,-4.1%,24.8,?,·
COc1ccc(OC)c(N(CC(=O)NN=C2CCN(C)CC2)S(=O)(=O)c2ccccc2)c1,-5.1,-6.6%,-0.2%,-6.8,51.4%,3.4%
COc1cc(NC(=O)c2c(F)c(F)c(OC)c(F)c2F)ccc1NC(=O)c1cccs1,9.5,-10.7%,·,19.3,18.2%,0.8%
CC(=O)c1ccc(N(C(=O)Cn2nnc3ccccc32)C(C(=O)NCc2ccccc2)c2ccccn2)cc1 (centres undefined),47.4*,-0.9%,10.0%,76.4*,6.9%,-7.9%
COc1ccc(N2CCN(CCNC(=O)C3CC(=O)N(C4CCCC4)C3)CC2)cc1 (centres undefined),-3.2,16.6%,-0.8%,-24.3,1.85µM*,-10.5%
COc1ccc(C(C[N+](=O)[O-])c2c(-c3ccccc3)cc3ccccn23)cc1 (centres undefined),39.9*,?,-4.7%,29.9,5.4%[5.75 µM],26.0%
CCCC(=O)Nc1ccc(-c2cn3cccnc3n2)cc1,30.7*,55.6%,-11.2%,38.7*,-24.4%,-2.3%
c1ccc(-c2nnc(C3CC(c4cccnc4)=NO3)o2)cc1 (centres undefined),14.9*,33.6%,-0.6%,20.1,-1.0%,12.2%
CCCCOc1ccc(N=Nc2ccc(N)nc2N)cn1,17.8*,225.9%,-9.2%,28.6,217.4%,-6.8%
CCOC(=O)C(C(=O)Nc1cccc(C)c1)C1CCCCC1 (centres undefined),-1.3,·,1.3%,-17.7,-7.1%,-3.0%
CC(=O)Nc1ccnn1C1CCN(C(=O)c2cccc(C)c2C)CC1,-0.7,-8.0%,·,-10.8,-34.0%,-0.1%
C/C(=C\C(=S)Nc1ccccc1)Nc1ccc2ccccc2c1,74.5*,9.28µM*,1.99µM*,143.1*,?,-45.0%
Cc1cccc(N(CC(O)CON=C2c3ccccc3-c3ccccc32)S(C)(=O)=O)c1 (centres undefined),1.2,·,-8.6%,-15.9,13.1µM*,12.0%
NC(=O)[C@@H]1CSSCCC(=O)N[C@@H](CCCCN=C(N)N)C(=O)NCC(=O)N[C@@H](CC(=O)O)C(=O)N[C@@H](Cc2c[nH]c3ccccc23)C(=O)N2CCC[C@H]2C(=O)N1,·,0.7%,·,·,6.8%,·
CCOc1ccc(-c2cc(C(=O)Nc3ccc4c(c3)OCCO4)c3ccccc3n2)cc1,22.8*,107.8%,-3.2%,52.5*,31.3%,-3.0%
CCN(CC)c1ccc(C(=O)OCC(=O)Nc2ccccc2-c2ccccc2)cc1,-1.2,?,-3.4%,6.9,10.4µM*,?
O=[N+]([O-])c1cc(-c2ccc(/C=N\n3cnnc3)o2)cc([N+](=O)[O-])c1,-2.6,7.38µM*,-7.0%,25.1,?,13.0%
O=C(O)/C=C/C(=O)NC1CCCCCCCCCCC1,-1.1,1.0%,26.6%,-14.5,?,-3.8%
CCCCc1nc2cc(C(=O)N3CCCC(OCCC)C3)ccc2o1 (centres undefined),47.5*,7.2%,·,103.3*,-8.9%,-20.5%
COc1cc(Cl)c(CN2CCC(CCC(=O)NC3CC3)CC2)cc1OC,-0.5,-0.4%,19.9%,-4.8,?,7.5%
CCOc1ccccc1-n1c(SCC(=O)N2CCOCC2)nc2ccccc2c1=O,0.7,-17.4%,1.4%,17.7,7.6%,9.4%
Cc1ccccc1CSCCNC(=O)COc1ccc(Cl)cc1,1.0,-3.3%,3.2%,11.8,?,-24.4%
COc1ccc(/C=N/OC/C(O)=C(\C#N)c2nc3ccccc3[nH]2)cc1OC,4.7,-5.0%,8.8%,8.6,-10.7%,6.3%
SMILES,Cycloheximide cs,Pf growth 48h,Giardia FBPA inh,Shiga toxin inh,Pf growth 96h,NS1 inh
CCOc1ccc(NCc2cccn2-c2nnc(N3CCC(C(=O)NCCCN4CC(C)CC(C)C4)CC3)s2)cc1 (centres undefined),1.8,?,-6.6%,31.9,1.8%,-2.3%
CCC1=C(OC(=O)N(CC)CC)N2C(=O)OC(=NCCOC)[C@]2(C)[C@H]2C1=CC[C@H]1C(=O)N(C)C(=O)[C@H]12,·,·,-0.2%,·,·,·
CCn1cc(C(=O)N2CCCC(C(=O)c3ccc4ccccc4c3)C2)cn1 (centres undefined),9.6,-26.2%,-2.2%,-1.6,-12.4%,-33.0%
CC1(C(=O)Nc2cccc3ccccc23)CC1(Br)Br (centres undefined),6.0,-3.3%,?,2.3,-12.2%,2.3%
COc1ccc(-c2ccc3nnc(SCC(N)=O)n3n2)cc1,6.8,15.1%,-21.4%,17.6,0.0%,·
Cc1ccc(-c2nc3ccccc3c(=O)o2)cc1,23.1*,56.5%,11.2%,·,-15.1%,-29.3%
COC(=O)c1[nH]c2c(c1C)C(=O)CCC2,11.2,41.5%,-2.0%,22.5,-4.2%,-13.6%
CN1C(=O)c2ccc(NC(=O)c3ccc(N4CCCCC4)c([N+](=O)[O-])c3)cc2C1=O,-2.2,10.0%,7.3%,-1.4,-8.8%,-5.7%
COc1ccc(OCC(=O)NCCNC(=O)c2ccccn2)cc1,-3.2,37.0%,8.3%,1.8,7.3%,-0.9%
CC1(C)Cc2c(sc3ncnc(NN)c23)CO1,-0.5,-11.4%,14.0%,8.3,26.9%,-2.9%
O=C(C1CC(c2cccc(Br)c2)=NO1)N1CCc2ccccc2C1 (centres undefined),17.6*,6.1%,0.5%,21.4,68.7%,-17.6%
COc1cc(CNC(C)(C)CO)cc(Br)c1OCc1ccc(Cl)cc1,-2.8,13.1µM*,-6.0%,7.5,?,-8.0%
COc1ccc(/C=N/NC(=O)c2cc(C(C)(C)C)[nH]n2)cc1COc1ccc(F)cc1F,12.7,?,-2.0%,28.8,13.1µM*,·
CC(=O)O[C@@H]1C(CO[Si](C)(C)C(C)(C)C)=C(Br)C(=O)[C@@H]2O[C@]12C,·,·,-8.8%,·,·,·
O=C(Nc1ccc(Cn2cccn2)cc1)c1ccc(COc2cccc(Br)c2)cc1,18.6*,·,-2.8%,21.7,?,-2.4%
N#Cc1cnc2cc(-c3ccccc3)nn2c1N,17.8*,48.8%,3.5%,29.2,21.2%,2.8%
CCOc1ccc2nc3c(cc2c1)CN(CCOC)C(=NCCOC)S3,3.3,?,-26.4%,1.4,?,3.3%
Cc1ccc(Nc2nc(N)nc(CN3CCN(C(=O)c4ccco4)CC3)n2)cc1Cl,10.8,?,-12.3%,51.1,7.38µM*,-14.2%
Cc1ccc(OCCCC(=O)NCc2ccco2)c(C)c1,3.5,4.15µM*,4.7%,4.4,11.0%,-6.1%
O=C(NCCNc1ccnc2cc(Cl)ccc12)c1ccccc1F,1.3,0.465µM*,-3.8%,-3.6,5.0%,1.6%
CNc1c(NC(=O)COc2ccc(Cl)cc2)c(=O)oc2ccccc12,23.4,10.4µM*,2.0%,21.5,?,-21.1%
COc1cccc(COC(=O)c2cc(=O)[nH]c3ccc(S(=O)(=O)N4CCOCC4)cc23)c1OC,·,-5.8%,·,·,-8.7%,·
O=C(N/N=C/c1cccc(O)c1)c1ccc(COc2ccc3c(c2)CCC3)o1,34.8*,·,-4.6%,56.9*,-24.0%,-4.7%
O=C(Nc1ccc(F)cc1)C1CCC(CNc2c(N3CCCCC3)c(=O)c2=O)CC1 (centres undefined),-0.7,11.7µM*,5.1%,-8.5,?,6.1%
CC(C)CN1CCC(=O)N([C@H](CSc2ccc(Br)cc2)c2ccccc2)CC1,-2.2,48.1%,14.2%,26.8,32.8%,-2.2%
